Test results: PubChem BioAssay (NCI)
About 83,000 compounds went through this panel and 20% of them were active in at least one assay; those are over-represented in the sample as a whole.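 Values shown are percent growth following 48 h exposure of cells in 96-well plates to a single concentration of compound; below 10 was considered active.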 Unmarked numbers belong to inactive results. Active and inactive are the calls of the source.

Assays:
Experiment in all cases: NCI-60 one-dose screen, 48 h (100 = growth as untreated, 0 = no growth, -100 = all killed)
Details in all cases: 10 µM unless noted
[1] = system: NCI-H23 lung
[2] = system: NCI-H226 lung
[3] = system: NCI-H322M lung
[4] = system: HOP-62 NSCLC
[5] = system: NCI-H460 lung
[6] = system: HOP-92 NSCLC
[7] = system: NCI-H522 lung
[8] = system: A549/ATCC NSCLC
[9] = system: 786-0 renal
[10] = system: COLO 205 colon
[11] = system: DU-145 prostate
[12] = system: K-562 leukemia
[13] = system: MDA-MB-231 breast
[14] = system: RXF 393 renal
[15] = system: SF-268 CNS
[16] = system: SF-295 CNS
[17] = system: SF-539 CNS
[18] = system: UACC-257 melanoma
[19] = system: M14 melanoma
[20] = system: MALME-3M melanoma

SMILES	growth [1]	growth [2]	growth [3]	growth [4]	growth [5]	growth [6]	growth [7]	growth [8]	growth [9]	growth [10]	growth [11]	growth [12]	growth [13]	growth [14]	growth [15]	growth [16]	growth [17]	growth [18]	growth [19]	growth [20]
Cn1cc(-c2nc(-c3c[nH]c4ncccc34)cs2)c2cc(Cl)ccc21	69.5%	81.8%	47.8%	86%	47%	40.4%	52.2%	43%	46.2%	80.2%	54.4%	9.43% (active)	55.3%	63.4%	65.4%	24.4%	71.7%	56%	42.2%	–
COc1cc(-c2cc(-c3nc4cc(Cl)c(Cl)cc4[nH]3)[nH]n2)cc(OC)c1OC	75.3%	38%	92.3%	80.6%	69.7%	61.2%	45.8%	–	87.4%	46.8%	92.5%	17.5%	74%	70.6%	96.5%	–	77.8%	88%	62.3%	46.4%
CNC(=O)c1cc(Oc2ccc3nc(NC(=O)Nc4ccc(Cl)cc4)sc3c2)ccn1	69%	67.9%	66.8%	6.54% (active)	64.4%	63.3%	78%	–	75.3%	79.4%	53.2%	65.6%	34.4%	50.8%	56.2%	66.3%	83.5%	–	63%	17.7%
CCN1CCN(C(=O)[C@@]2(C)CC[C@]3(C)CC[C@]4(C)C(=CC(=O)[C@@H]5[C@@]6(C)CC[C@H](OC7C[C@@H](O)[C@@H](O)C(C)O7)C(C)(C)[C@@H]6CC[C@]54C)[C@@H]3C2)CC1 (stereo partly specified)	45.2%	26.3%	37%	26.9%	-79.5% (active)	0.911% (active)	38.6%	–	-60.5% (active)	106%	2.94% (active)	8.78% (active)	6.15% (active)	60.4%	24.2%	-78% (active)	-59.2% (active)	14.8%	-55.2% (active)	2.56% (active)
O=C1c2cccc3cccc(c23)C(=O)N1CC#Cc1ccc2c3c(cccc13)C(=O)N(CCN1CCNCC1)C2=O	73.7%	102%	98.6%	110%	73.1%	87.7%	99.8%	–	-2.58% (active)	93.5%	99.5%	-15.3% (active)	7.95% (active)	82.9%	93.8%	94.1%	10.2%	104%	101%	-45% (active)
C/C(=N\Nc1ccc2ccccc2n1)c1ccccn1	23.3%	0.47% (active)	-12% (active)	5.02% (active)	0.889% (active)	-10.9% (active)	-16.4% (active)	4.55% (active)	6.89% (active)	0.767% (active)	13.1%	2.37% (active)	-5.17% (active)	9.99% (active)	-3.84% (active)	–	-44.2% (active)	-22.6% (active)	-24.6% (active)	–
N#Cc1cnc2cc(OC[C@@H](O)CO)c(NC(=O)CC3CSSC3)cc2c1Nc1ccc(OCc2cccc(F)c2)c(Cl)c1	-72.4% (active)	-65.3% (active)	-84.2% (active)	-57.1% (active)	-66.9% (active)	9.97% (active)	-72.6% (active)	–	-31.4% (active)	-70.5% (active)	-85.1% (active)	-37.4% (active)	-60.5% (active)	-72.9% (active)	-57% (active)	-80.5% (active)	-79.7% (active)	–	-78.7% (active)	-67.6% (active)
Cc1cc(C=O)c(C)c2c1[nH]c1ccccc12	98.5%	-21.9% (active)	97.7%	103%	76.1%	88.7%	88.5%	99.2%	100%	110%	107%	97.8%	90.5%	117%	96.8%	–	95.9%	78.6%	105%	–
CC1(n2nnnc2N2CCCN(c3ncccc3N)CC2)CCC1	103%	90.4%	94.2%	99%	99.5%	95.7%	100%	–	104%	111%	109%	87.8%	99.9%	98.2%	97%	95.5%	94.8%	108%	97.8%	98.6%
